# Measurements reported in PubChem BioAssay (Tox21).
# Values joined by “and” are separate entries in the source; they are usually repeats but may differ in a detail not shown here. Equal values may be shown once. Results filed as inconclusive are left out. Where a call stands in place of a potency, no number is given. Some structures have more than one record in an assay (separate samples or runs), and their calls can disagree. Active and inactive are the calls of the source. Unless noted, the call rests on the fitted dose curve; in most records, active means well fitted curve in the direction sought with a large enough effect in the repeat runs; inconclusive means weak or mixed curves; inactive means no such curve, though single readings can be large; an effect the other way counts as inactive or inconclusive.
# Legend:
# [1] = qHTS assay for small molecule agonists of the p53 signaling pathway (AID 651631; calls by dose curve; further: nearly all actives have a fitted effect of over 15% in size; further: potency means the concentration at half of the fitted maximal effect)
# In short: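 Stably transfected HCT-116 cells (beta-lactamase behind p53 response elements) get compounds after a 5 h settling period; 16 h later at 37 °C, FRET substrate is loaded and fluorescence read after 2 h.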
# [2] = qHTS assay for small molecules that induce genotoxicity in human embryonic kidney cells expressing luciferase-tagged ATAD5 (AID 651632); further: nearly all actives have a fitted effect of over 15% in size
# In short: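 ATAD5-luc HEK293T, 2,000 cells/well; cpd or DMSO pin-transferred; 16 hr, 37C/5% CO2; Amplite 30 min RT; luminescence.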
# [3] = qHTS assay for small molecule agonists of the p53 signaling pathway - cell viability (AID 651633; calls by dose curve; further: nearly all actives have a fitted effect of over 30% in size; further: potency means the concentration at half of the fitted maximal effect)
# In short: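 Viability counter-read: CellTiter-Glo luminescence (30 min, room temperature) in the same p53RE-bla plates. These plates had been exposed to compounds for 16 h at 37 C.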
# [4] = qHTS assay for small molecules that induce genotoxicity in human embryonic kidney cells expressing luciferase-tagged ATAD5 - cell viability (AID 651634; calls by dose curve; further: nearly all actives have a fitted effect of over 25% in size; further: potency means the concentration at half of the fitted maximal effect)
# In short: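 Fluorescence from CellTiter-Fluor, reporting protease activity within live cells, served as the viability read-out. HEK293T cells carrying luciferase-tagged ATAD5 had been treated with compound for 15.5 hr at 37C.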
# [5] = qHTS assay to test for compound auto fluorescence at 535 nm (green) in HepG2 cells (AID 720675)
# [6] = qHTS assay to test for compound auto fluorescence at 460 nm (blue) in HEK293 cells (AID 720678)
# In short: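 Triamterene serves as the blue fluorophore standard. Compound signal at 405/460 nm is read in HEK293 wells (2,000 cells, 10% dialyzed FBS) after overnight treatment at 37C.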
# [7] = qHTS assay to test for compound auto fluorescence at 590 nm (red) in HEK293 cells (AID 720679)
# In short: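 We plated HEK293 cells in 10% dialyzed FBS medium, let them adhere for 4-5 hr, then added 23 nL compound. Overnight at 37C and 5% CO2 preceded fluorescence measurement at 540/590nm.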
# [8] = qHTS assay to test for compound auto fluorescence at 535 nm (green) in HEK293 cells (AID 720680)
# [9] = qHTS assay to test for compound auto fluorescence at 460 nm (blue) in HEK293 cell free culture (AID 720681)
# In short: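 Blue fluorescence (Ex 405/Em 460 nm, triamterene-equivalent) was read immediately after pin transfer of compound or DMSO into medium (DMEM, 10% FBS) without cells.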
# [10] = qHTS assay to test for compound auto fluorescence at 535 nm (green) in HEK293 cell free culture (AID 720682)
# In short: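 Using fluorescein as calibrant, autofluorescence was quantified at 485/535 nm in cell-free DMEM containing 10% FBS after pintool addition of compound or vehicle.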
# [11] = qHTS assay to test for compound auto fluorescence at 590 nm (red) in HEK293 cell free culture (AID 720683)
# In short: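 Red-channel autofluorescence of compounds in culture medium (DMEM, 10% FBS), no cells, measured at 540/590 nm. Rose Bengal sodium is the reference fluorophore for equivalence.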
# [12] = qHTS assay to test for compound auto fluorescence at 590 nm (red) in HepG2 cell free culture (AID 720684)
# In short: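 Plate contents were MEM with 10% FBS plus test compound or DMSO, no cells. Fluorescence was recorded with 540 nm excitation and 590 nm emission.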
# [13] = qHTS assay to test for compound auto fluorescence at 460 nm (blue) in HepG2 cell free culture (AID 720685)
# In short: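 Compound (23 nL) or DMSO pinned into cell-free MEM with 10% FBS; blue fluorescence read at 405/460 nm excitation/emission, expressed as auto-fluorescence equivalency to triamterene.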
# [14] = qHTS assay to test for compound auto fluorescence at 535 nm (green) in HepG2 cell free culture (AID 720686)
# [15] = qHTS assay to test for compound auto fluorescence at 460 nm (blue) in HepG2 cells (AID 720687)
# In short: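 Blue-channel autofluorescence (Ex/Em 405/460 nm, triamterene-equivalent) was measured after 1 hr compound exposure at 37 C, 5% CO2. Cells were HepG2, plated overnight at 37 C in MEM plus 10% FBS.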
# [16] = target: Glucocorticoid receptor (Homo sapiens) (UniProt P04150); experiment: qHTS assay to identify small molecule agonists of the glucocorticoid receptor (GR) signaling pathway (AID 720691; active means well fitted activation curve with a large enough effect in the signal ratio in the repeat runs, not every such curve was filed as active; the % refers to the signal ratio; further: potency means the concentration at half of the fitted maximal effect); conditions: GR-bla HeLa, beta-lactamase reporter ratio, 18 h; activation: at 62.4 µM (top of the series)
# In short: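 Fluorescence intensity from LiveBLAzer B/G FRET substrate (2 h, room temperature) reports beta-lactamase expression driven by the glucocorticoid response element in GR-bla HeLa cells after 18 h compound exposure at 37 C.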
# [17] = target: Glucocorticoid receptor (Homo sapiens) (UniProt P04150); experiment: qHTS assay to identify small molecule antagonists of the glucocorticoid receptor (GR) signaling pathway (AID 720692; active means well fitted inhibition curve with a large enough effect in the signal ratio in the repeat runs, not every such curve was filed as active; the % refers to the signal ratio; further: potency means the concentration at half of the fitted maximal effect)
# In short: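 HeLa GR-bla cells; cmpd + dex 5 nM final, 18 h 37 C; LiveBLAzer B/G FRET substrate 2 h RT; fluorescence intensity read. Antagonist mode, qHTS.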
# [18] = qHTS assay for small molecule disruptors of the mitochondrial membrane potential (AID 720635); further: potency means the concentration at half of the fitted maximal effect
# In short: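 Mitochondrial membrane potential tracked with Mito-MPS dye, red aggregates (ex 540/em 590 nm) against green monomers (ex 490/em 535 nm). Compound treatment 1 hr at 37C, dye 30 min in HepG2.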
# [19] = qHTS assay for small molecule disruptors of the mitochondrial membrane potential - cell viability (AID 720634; calls by dose curve; further: nearly all actives have a fitted effect of over 20% in size; further: potency means the concentration at half of the fitted maximal effect)
# In short: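 Cells: HepG2, 2,000/well, attached overnight. Compound 1 hr, 37 C/5% CO2. +m-MPI dye, +CellTiter-Glo 30 min RT. Readout: luminescence (ATP).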
# [20] = qHTS assay to test for compound auto fluorescence at 590 nm (red) in HepG2 cells (AID 720674)
# In short: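 1 hr compound incubation on HepG2 cells, 37 C, 5% CO2; plate read ex 540 nm / em 590 nm; intensities reported as Rose Bengal sodium equivalents.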
# Sequence of Glucocorticoid receptor (Homo sapiens) (P04150 whole entry, looked up): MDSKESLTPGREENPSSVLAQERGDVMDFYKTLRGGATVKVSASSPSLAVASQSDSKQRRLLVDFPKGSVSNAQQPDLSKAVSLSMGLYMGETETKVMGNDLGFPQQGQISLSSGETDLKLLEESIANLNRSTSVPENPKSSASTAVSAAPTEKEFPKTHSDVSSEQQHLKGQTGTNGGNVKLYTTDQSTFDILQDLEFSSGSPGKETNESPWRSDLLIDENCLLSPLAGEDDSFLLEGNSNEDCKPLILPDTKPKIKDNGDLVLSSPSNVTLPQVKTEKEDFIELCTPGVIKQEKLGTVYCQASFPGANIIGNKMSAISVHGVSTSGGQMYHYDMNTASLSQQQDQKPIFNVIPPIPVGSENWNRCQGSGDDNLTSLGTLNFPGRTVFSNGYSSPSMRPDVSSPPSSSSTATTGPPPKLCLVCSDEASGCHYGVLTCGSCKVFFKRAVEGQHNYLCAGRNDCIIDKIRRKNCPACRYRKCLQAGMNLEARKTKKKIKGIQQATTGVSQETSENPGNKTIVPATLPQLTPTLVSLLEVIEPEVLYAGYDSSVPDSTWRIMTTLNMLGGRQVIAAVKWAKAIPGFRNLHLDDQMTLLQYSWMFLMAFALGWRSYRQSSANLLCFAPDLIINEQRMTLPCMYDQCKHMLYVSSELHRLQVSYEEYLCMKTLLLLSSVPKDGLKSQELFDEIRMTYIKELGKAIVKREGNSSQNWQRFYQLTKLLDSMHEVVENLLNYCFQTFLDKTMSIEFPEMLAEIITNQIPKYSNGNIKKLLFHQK
SMILES,Potency [1],Potency [2],Potency [3],Potency [4],Potency [5],Potency [6],outcome [7],outcome [8],Potency [9],outcome [10],outcome [11],outcome [12],Potency [13],Potency [14],Potency [15],Potency [16],Potency [17],Potency [18],Potency [19],outcome [20]
[O]=[Cr][O][Cr]=[O],inactive,inactive,inactive,inactive,inactive,inactive,inactive,inactive,inactive,inactive,inactive,inactive,inactive,inactive,inactive,inactive,inactive,,,
CN,inactive,,inactive,inactive,inactive,,inactive,inactive,inactive,inactive,inactive,inactive,inactive,inactive,inactive,inactive,inactive,inactive,,
C=CC(=C)C,inactive,,inactive,,inactive,inactive,inactive,inactive,inactive,inactive,inactive,inactive,inactive,inactive,inactive,,,,inactive,
CCC1COC(Cn2cncn2)(c2ccc(Cl)cc2Cl)O1 (configuration not stated),inactive,,inactive,,inactive,inactive,inactive,inactive,inactive,inactive,inactive,inactive,inactive,inactive,inactive,inactive,inactive,,,inactive
Oc1cccc(Cl)c1Cl,,inactive,inactive,inactive,inactive,inactive,inactive,inactive,inactive,inactive,inactive,inactive,inactive,inactive,inactive,inactive,inactive,48.8 µM (active),inactive,inactive
CCCCN(CCCC)C(=S)S,,inactive,inactive,inactive,inactive,inactive,inactive,inactive,inactive,inactive,inactive,inactive,inactive,inactive,inactive,inactive,,,inactive,inactive
C=C(C)C(=O)[O][Sn]([CH2]CCC)([CH2]CCC)[CH2]CCC,,inactive,611 nM (active),0.611 µM (active),inactive,inactive,,inactive,inactive,,inactive,inactive,inactive,inactive,inactive,,,0.0611 µM (active),3.86 µM (active),inactive
CCCCCCCCCCCCCCn1cc[n+](C)c1,,inactive,43.4 µM (active) and 67.8 µM (active) and inactive,61.3 µM (active),inactive,,inactive,inactive,inactive,inactive,inactive,inactive,inactive,inactive,inactive,,,10.7 µM (active) and 34.3 µM (active),54.6 µM (active) and inactive,inactive
CC[C@H](C)[C@H]1O[C@]2(C=C[C@@H]1C)C[C@@H]1C[C@@H](C/C=C(\C)[C@@H](O[C@H]3C[C@H](OC)[C@@H](O[C@H]4C[C@H](OC)[C@@H](NC)[C@H](C)O4)[C@H](C)O3)[C@@H](C)/C=C/C=C3\CO[C@@H]4[C@H](O)C(C)=C[C@@H](C(=O)O1)[C@]34O)O2,,inactive,10900 nM (active),17.2 µM (active),inactive,inactive,,inactive,inactive,inactive,inactive,inactive,inactive,inactive,inactive,,,6.86 µM (active),30.6 µM (active),
c1cc[n+]2c(c1)-c1cccc[n+]1CC2,,inactive,inactive,inactive,inactive,inactive,inactive,inactive,inactive,inactive,inactive,inactive,inactive,inactive,inactive,inactive,inactive,inactive,inactive,inactive
CC(Cc1ccc(OCC(=O)O)cc1)NCC(O)c1csc(C(F)(F)F)n1 (configuration not stated),,inactive,inactive,inactive,inactive,inactive,inactive,inactive,inactive,inactive,inactive,inactive,inactive,inactive,inactive,inactive,inactive,inactive,inactive,inactive
COP(=O)(OC)Oc1ccc([N+](=O)[O-])cc1,,inactive,inactive,inactive,inactive,inactive,inactive,inactive,inactive,inactive,inactive,inactive,inactive,inactive,inactive,,,inactive,inactive,inactive
c1csc(-c2ccc(-c3cccs3)s2)c1,34.4 µM (active),,inactive,,inactive,inactive,inactive,inactive,inactive,,inactive,inactive,,inactive,,49 µM (active),,61.1 µM (active),,inactive
Clc1ccc(C(c2ccc(Cl)cc2)C(Cl)Cl)cc1,,inactive,62.1 µM (active) and 61.1 µM (active),inactive,inactive,inactive,inactive,inactive,inactive,inactive,inactive,inactive,inactive,inactive,inactive,inactive,24.9 µM (active),9.85 µM (active) and 9.69 µM (active),inactive,inactive
